The values below come from paper PMC7862700, “An all-to-all approach to the identification of sequence-specific readers for epigenetic DNA modifications on cytosine”.

Common to all, as to test: DAPPL (digital affinity profiling via proximity ligation, sequencing); 10 mM Tris-HCl pH 7.5, 50 mM NaCl, 1 mM DTT, 4% glycerol, room temperature, 30 min; GST-TFs on glutathione beads, 16-mer random dsDNA library, 0.1% formaldehyde crosslink after washing; high values mean tight binding
One assay addresses T1, FEV (Homo sapiens, UniProt Q99581 1-238).
T1 sequence: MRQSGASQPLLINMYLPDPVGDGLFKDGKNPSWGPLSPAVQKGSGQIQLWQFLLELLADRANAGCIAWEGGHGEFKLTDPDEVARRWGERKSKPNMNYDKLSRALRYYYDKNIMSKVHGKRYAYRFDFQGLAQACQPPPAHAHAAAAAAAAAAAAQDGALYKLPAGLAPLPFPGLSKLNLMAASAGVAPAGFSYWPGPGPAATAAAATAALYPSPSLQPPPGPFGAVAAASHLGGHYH
Conditions: protein: recombinant; tags: N-terminal GST; dsDNA, one strand shown. Summed up:
(§1)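 Human transcription factors fused to GST were expressed in yeast, captured on glutathione beads, given DNA barcodes and pooled with a GST-only negative control. Pools were incubated with 200 nmole of a 16-mer random double-stranded DNA library in Tris/NaCl/DTT/glycerol buffer at room temperature for 30 min. They were then washed, crosslinked with 0.1% formaldehyde, proximity-ligated (BsaI/T4 ligase, 1 h, 37 °C), PCR-amplified and sequenced on an Illumina NextSeq500. Binding signal is each 6-mer's read frequency for a factor divided by its frequency for the GST control.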

The target of the next assay is ETV5 (Homo sapiens, UniProt P41161 1-510). Conditions: protein: recombinant; tags: N-terminal GST; dsDNA, one strand shown. Summed up: as §1
Sequence of ETV5 (P41161 whole entry): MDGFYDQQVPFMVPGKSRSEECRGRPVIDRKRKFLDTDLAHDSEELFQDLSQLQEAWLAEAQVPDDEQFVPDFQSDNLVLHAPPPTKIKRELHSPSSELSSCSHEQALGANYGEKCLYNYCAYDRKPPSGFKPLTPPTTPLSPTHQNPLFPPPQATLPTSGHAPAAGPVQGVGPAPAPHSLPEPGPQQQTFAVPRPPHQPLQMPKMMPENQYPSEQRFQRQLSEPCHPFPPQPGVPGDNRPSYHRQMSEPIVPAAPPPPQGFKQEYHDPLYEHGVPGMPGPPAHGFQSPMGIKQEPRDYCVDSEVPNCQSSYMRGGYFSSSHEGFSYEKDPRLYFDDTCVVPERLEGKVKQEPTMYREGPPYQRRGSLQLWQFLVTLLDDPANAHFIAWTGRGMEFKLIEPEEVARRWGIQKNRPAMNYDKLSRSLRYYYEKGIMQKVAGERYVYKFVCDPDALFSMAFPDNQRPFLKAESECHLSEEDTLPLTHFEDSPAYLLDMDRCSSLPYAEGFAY
For a further assay, the target named is HSF1 (Homo sapiens, UniProt Q00613 1-529). Conditions: protein: recombinant; tags: N-terminal GST; chain copies: 3; dsDNA, one strand shown. Put shortly:
as §1

Another assay deals with T2, SPIC (Homo sapiens, UniProt Q8N5J4 1-248).
T2 sequence: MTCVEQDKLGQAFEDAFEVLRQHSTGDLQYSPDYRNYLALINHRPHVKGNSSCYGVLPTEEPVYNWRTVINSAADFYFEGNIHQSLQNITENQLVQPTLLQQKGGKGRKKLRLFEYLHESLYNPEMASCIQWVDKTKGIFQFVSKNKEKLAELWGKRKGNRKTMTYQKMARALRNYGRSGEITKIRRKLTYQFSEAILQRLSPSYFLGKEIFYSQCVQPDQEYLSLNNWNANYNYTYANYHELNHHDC
Conditions: protein: recombinant; tags: N-terminal GST; dsDNA, one strand shown. Put shortly:
as §1

For the next assay, the target named is ELF4 (Homo sapiens, UniProt Q99607 1-663). The following applies: protein: recombinant; tags: N-terminal GST; dsDNA, one strand shown. Summed up:
as §1

The next assay has as its target T3, ELK4 (Homo sapiens, UniProt P28324-2 1-405).
T3 sequence: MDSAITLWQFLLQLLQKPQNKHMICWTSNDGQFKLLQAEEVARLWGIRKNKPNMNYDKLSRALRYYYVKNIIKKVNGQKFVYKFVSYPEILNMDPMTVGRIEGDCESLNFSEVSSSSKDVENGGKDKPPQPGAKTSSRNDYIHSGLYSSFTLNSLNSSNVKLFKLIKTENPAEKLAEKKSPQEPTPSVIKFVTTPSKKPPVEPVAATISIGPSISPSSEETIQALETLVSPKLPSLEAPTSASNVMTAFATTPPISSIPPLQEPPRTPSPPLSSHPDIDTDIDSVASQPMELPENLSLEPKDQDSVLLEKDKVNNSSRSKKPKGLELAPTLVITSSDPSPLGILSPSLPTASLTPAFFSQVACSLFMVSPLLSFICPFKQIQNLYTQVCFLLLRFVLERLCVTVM
Conditions: protein: recombinant; tags: N-terminal GST; dsDNA, one strand shown. Summed up: as §1

A further assay concerns the target T4, ETV2 (Homo sapiens, UniProt O00321 1-342).
T4 sequence: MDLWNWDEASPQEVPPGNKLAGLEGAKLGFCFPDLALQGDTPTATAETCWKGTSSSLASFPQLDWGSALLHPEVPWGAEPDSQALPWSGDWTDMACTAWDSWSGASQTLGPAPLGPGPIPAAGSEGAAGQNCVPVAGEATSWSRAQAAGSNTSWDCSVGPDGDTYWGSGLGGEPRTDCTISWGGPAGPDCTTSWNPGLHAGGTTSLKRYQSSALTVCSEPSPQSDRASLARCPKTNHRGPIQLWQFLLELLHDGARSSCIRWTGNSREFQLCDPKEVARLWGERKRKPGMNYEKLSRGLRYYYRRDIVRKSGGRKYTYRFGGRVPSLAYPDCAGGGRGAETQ
The following applies: protein: recombinant; tags: N-terminal GST; dsDNA, one strand shown. Summed up:
as §1

Another assay deals with T5, ELF3 (Homo sapiens, UniProt P78545 1-371).
T5 sequence: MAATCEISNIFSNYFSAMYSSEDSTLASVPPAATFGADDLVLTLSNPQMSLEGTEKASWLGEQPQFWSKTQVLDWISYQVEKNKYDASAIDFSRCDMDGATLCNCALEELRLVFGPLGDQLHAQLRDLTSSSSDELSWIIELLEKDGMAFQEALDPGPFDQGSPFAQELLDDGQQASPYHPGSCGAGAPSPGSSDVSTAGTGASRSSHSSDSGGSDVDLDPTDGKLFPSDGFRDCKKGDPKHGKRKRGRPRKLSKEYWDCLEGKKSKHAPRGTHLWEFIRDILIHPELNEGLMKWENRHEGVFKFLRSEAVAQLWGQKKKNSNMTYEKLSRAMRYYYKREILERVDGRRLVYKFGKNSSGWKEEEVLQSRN
Conditions: protein: recombinant; tags: N-terminal GST; dsDNA, one strand shown. Summed up: as §1

For the next assay, the target named is CRX (Homo sapiens, UniProt O43186 1-299). The following applies: protein: recombinant; tags: N-terminal GST; dsDNA, one strand shown. Summed up:
as §1

The target of a further assay is ETV1 (Homo sapiens, UniProt P50549 1-477). Conditions: protein: recombinant; tags: N-terminal GST; dsDNA, one strand shown. Put shortly:
as §1

In the next assay the target is T6, ERF (Homo sapiens, UniProt P50548 1-548).
T6 sequence: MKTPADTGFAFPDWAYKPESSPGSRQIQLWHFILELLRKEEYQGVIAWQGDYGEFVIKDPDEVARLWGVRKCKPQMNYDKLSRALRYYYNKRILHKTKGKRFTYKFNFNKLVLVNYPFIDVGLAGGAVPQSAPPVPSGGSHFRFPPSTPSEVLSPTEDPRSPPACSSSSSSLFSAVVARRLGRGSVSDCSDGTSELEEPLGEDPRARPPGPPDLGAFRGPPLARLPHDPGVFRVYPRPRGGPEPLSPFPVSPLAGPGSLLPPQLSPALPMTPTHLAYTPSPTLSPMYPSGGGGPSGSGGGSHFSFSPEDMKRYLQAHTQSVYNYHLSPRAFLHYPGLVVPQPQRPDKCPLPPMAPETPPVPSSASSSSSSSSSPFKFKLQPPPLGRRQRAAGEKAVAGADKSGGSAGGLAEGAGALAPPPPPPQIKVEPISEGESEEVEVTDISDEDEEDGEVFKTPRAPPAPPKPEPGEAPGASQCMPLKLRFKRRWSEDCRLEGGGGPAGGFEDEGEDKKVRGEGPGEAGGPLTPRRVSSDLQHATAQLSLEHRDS
Conditions: protein: recombinant; tags: N-terminal GST; dsDNA, one strand shown. Put shortly:
as §1

The next assay deals with T7, ETV3L (Homo sapiens, UniProt Q6ZN32 1-361).
T7 sequence: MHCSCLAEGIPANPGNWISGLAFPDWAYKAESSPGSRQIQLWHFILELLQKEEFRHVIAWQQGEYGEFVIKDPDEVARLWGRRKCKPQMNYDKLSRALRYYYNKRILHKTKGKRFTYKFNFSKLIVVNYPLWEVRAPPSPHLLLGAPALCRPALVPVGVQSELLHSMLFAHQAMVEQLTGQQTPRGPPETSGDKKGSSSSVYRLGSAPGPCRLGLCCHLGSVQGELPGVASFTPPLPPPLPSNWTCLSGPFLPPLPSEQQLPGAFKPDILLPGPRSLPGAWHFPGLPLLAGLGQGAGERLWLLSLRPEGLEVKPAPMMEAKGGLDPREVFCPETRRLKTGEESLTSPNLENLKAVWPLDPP
Conditions: protein: recombinant; tags: N-terminal GST; dsDNA, one strand shown. Put shortly: as §1

The target of a further assay is T8, ETS2 (Homo sapiens, UniProt P15036 1-469).
T8 sequence: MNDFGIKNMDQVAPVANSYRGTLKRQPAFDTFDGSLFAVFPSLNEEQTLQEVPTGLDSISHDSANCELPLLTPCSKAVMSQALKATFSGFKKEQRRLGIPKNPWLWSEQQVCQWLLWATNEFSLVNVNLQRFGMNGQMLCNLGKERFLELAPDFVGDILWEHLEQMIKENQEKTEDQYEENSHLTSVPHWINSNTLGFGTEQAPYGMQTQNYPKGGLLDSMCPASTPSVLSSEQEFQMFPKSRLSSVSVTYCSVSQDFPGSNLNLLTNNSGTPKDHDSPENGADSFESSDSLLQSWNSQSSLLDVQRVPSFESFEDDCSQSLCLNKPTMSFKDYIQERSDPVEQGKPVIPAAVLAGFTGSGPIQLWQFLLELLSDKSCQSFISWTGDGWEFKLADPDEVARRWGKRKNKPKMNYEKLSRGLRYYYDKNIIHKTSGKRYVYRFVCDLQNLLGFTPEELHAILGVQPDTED
The following applies: protein: recombinant; tags: N-terminal GST; dsDNA, one strand shown. Summed up:
as §1

The target in another assay is T9, SPDEF (Homo sapiens, UniProt O95238 1-335).
T9 sequence: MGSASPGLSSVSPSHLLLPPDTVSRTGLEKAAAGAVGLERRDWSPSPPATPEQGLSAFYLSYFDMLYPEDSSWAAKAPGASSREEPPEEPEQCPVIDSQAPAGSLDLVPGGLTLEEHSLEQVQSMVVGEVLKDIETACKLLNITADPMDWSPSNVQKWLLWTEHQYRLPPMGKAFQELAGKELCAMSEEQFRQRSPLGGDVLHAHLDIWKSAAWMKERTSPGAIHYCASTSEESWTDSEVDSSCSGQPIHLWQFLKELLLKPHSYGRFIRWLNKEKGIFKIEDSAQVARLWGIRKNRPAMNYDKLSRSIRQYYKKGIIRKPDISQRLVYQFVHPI
Conditions: protein: recombinant; tags: N-terminal GST; dsDNA, one strand shown. Put shortly: as §1

In a further assay the target is T10, ETV7 (Homo sapiens, UniProt Q9Y603 1-341).
T10 sequence: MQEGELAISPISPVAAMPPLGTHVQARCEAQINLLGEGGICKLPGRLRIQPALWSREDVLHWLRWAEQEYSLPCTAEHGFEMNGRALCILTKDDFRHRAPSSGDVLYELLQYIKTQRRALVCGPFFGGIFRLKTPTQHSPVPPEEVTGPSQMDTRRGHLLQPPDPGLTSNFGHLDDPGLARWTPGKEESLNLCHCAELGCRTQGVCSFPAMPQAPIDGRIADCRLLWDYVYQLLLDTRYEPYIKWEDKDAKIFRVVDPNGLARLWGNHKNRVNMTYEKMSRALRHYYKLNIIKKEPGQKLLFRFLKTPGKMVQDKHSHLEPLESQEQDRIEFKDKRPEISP
The following applies: protein: recombinant; tags: N-terminal GST; dsDNA, one strand shown. Put shortly:
as §1

The target of the next assay is T11, ELF5 (Homo sapiens, UniProt Q9UKW6-2 1-255).
T11 sequence: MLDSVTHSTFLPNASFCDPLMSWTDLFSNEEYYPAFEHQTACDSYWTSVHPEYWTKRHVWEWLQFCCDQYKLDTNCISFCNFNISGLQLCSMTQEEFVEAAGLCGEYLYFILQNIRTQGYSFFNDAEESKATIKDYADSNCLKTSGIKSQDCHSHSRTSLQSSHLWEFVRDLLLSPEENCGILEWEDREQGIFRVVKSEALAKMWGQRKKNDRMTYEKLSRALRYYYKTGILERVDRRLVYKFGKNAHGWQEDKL
The following applies: protein: recombinant; tags: N-terminal GST; dsDNA, one strand shown. Summed up:
as §1

The target in the next assay is T12, ETV3 (Homo sapiens, UniProt P41162-2 1-143).
T12 sequence: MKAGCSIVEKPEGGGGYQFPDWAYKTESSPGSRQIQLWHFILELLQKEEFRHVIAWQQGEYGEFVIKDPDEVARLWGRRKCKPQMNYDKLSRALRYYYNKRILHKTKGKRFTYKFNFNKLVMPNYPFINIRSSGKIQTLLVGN
The following applies: protein: recombinant; tags: N-terminal GST; dsDNA, one strand shown. Put shortly: as §1

The target in another assay is ETV6 (Homo sapiens, UniProt P41212 1-452). The following applies: protein: recombinant; tags: N-terminal GST; dsDNA, one strand shown. Summed up: as §1
Sequence of ETV6 (P41212 whole entry): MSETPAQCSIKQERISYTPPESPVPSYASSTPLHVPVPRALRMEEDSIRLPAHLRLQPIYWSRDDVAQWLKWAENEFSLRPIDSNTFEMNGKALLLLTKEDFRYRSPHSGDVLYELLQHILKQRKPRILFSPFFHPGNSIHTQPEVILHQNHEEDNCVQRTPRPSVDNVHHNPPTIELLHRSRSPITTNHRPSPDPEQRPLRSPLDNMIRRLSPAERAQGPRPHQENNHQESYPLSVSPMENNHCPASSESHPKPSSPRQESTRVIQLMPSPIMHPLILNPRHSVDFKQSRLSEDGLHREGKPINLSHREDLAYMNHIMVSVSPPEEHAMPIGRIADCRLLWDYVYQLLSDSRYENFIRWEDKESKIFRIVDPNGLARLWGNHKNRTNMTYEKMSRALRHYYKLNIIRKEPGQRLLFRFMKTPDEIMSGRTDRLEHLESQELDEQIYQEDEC

Sequence of ELF4 (Q99607 whole entry): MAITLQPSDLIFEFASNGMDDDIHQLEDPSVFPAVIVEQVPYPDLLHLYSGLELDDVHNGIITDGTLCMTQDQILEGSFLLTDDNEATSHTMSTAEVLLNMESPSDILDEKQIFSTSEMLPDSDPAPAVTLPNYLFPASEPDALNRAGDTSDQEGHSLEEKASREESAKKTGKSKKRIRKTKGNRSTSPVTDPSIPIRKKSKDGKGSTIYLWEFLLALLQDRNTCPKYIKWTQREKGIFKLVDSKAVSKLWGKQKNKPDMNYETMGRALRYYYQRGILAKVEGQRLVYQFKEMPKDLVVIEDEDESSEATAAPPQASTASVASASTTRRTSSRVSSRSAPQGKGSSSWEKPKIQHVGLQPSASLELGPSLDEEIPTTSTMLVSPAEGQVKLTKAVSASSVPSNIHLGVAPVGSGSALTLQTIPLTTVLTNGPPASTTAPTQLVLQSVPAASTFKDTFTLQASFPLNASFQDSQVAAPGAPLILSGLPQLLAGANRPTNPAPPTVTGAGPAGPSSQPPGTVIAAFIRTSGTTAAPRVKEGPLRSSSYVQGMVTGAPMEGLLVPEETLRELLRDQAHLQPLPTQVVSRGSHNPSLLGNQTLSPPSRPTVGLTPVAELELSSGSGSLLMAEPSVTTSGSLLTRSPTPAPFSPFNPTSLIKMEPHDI
Sequence of HSF1 (Q00613 whole entry): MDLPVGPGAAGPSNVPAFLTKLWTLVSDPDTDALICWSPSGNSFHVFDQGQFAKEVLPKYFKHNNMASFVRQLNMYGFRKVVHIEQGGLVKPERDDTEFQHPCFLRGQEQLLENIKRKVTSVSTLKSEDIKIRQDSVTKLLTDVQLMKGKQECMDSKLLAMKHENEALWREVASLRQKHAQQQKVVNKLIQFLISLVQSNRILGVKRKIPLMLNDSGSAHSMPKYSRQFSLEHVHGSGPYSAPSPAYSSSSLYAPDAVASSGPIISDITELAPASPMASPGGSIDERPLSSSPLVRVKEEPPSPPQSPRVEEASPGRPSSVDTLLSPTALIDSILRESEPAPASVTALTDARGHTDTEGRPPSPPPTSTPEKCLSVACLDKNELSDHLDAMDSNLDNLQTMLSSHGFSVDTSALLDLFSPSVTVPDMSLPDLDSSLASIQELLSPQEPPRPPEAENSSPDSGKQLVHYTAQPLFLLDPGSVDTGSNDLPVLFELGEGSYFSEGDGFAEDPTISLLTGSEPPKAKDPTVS
Sequence of CRX (O43186 whole entry): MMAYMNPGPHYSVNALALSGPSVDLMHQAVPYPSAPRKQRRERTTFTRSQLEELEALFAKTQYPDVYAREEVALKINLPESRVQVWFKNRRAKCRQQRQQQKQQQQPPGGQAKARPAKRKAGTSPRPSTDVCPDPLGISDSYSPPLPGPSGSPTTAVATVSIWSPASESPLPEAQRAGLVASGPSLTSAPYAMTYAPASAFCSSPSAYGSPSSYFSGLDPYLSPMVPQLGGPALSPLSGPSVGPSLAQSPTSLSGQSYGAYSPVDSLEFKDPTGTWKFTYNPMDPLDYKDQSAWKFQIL
Sequence of ETV1 (P50549 whole entry): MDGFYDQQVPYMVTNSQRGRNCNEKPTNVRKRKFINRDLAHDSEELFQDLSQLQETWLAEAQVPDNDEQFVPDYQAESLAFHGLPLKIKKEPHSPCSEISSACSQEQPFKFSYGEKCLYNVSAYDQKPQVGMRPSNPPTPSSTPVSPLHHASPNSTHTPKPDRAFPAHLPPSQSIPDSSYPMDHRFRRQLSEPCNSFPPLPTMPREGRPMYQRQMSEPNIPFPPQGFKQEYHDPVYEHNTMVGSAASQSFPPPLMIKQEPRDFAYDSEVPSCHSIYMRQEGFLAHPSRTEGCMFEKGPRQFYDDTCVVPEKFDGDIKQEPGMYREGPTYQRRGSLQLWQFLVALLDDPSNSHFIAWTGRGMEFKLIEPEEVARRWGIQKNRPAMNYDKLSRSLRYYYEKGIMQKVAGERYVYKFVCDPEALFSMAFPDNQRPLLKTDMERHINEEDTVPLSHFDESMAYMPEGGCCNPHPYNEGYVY

Turning to CTCCAA, the binding signal with FEV is 1.29 fold enrichment (6-mer frequency, TF over GST control); in the assay with ETV5, 1.3 fold enrichment (6-mer frequency, TF over GST control); in the assay with HSF1, 1.31 fold enrichment (6-mer frequency, TF over GST control); with SPIC, 1.35 fold enrichment (6-mer frequency, TF over GST control); with ELF4, 1.38 fold enrichment (6-mer frequency, TF over GST control); with ELK4 it was 1.23 fold enrichment (6-mer frequency, TF over GST control). Besides, the binding signal in the assay with ETV2 is 1.36 fold enrichment (6-mer frequency, TF over GST control); with ELF3, 1.32 fold enrichment (6-mer frequency, TF over GST control); in the assay with CRX, 1.14 fold enrichment (6-mer frequency, TF over GST control); in the assay with ETV1, 1.33 fold enrichment (6-mer frequency, TF over GST control); with ERF it was 1.32 fold enrichment (6-mer frequency, TF over GST control); with ETV3L it was 1.28 fold enrichment (6-mer frequency, TF over GST control). The binding signal with ETS2 was 1.32 fold enrichment (6-mer frequency, TF over GST control); with SPDEF, 1.33 fold enrichment (6-mer frequency, TF over GST control); in the assay with ETV7, 1.52 fold enrichment (6-mer frequency, TF over GST control); in the assay with ELF5, 1.23 fold enrichment (6-mer frequency, TF over GST control); with ETV3, 1.23 fold enrichment (6-mer frequency, TF over GST control); with ETV6, 1.28 fold enrichment (6-mer frequency, TF over GST control).
